# From PubChem BioAssay (EPA / NIEHS)
# Calls of active or inactive are those of the source. How the source made its calls: active means hit-call score of the fitted dose curve at least 0.9, where 1 is the maximum; inactive means score below 0.9.
# Assay: CCTE_Shafer_MEA_acute_synchrony_index: CCTE's Neural Acute Assay for Synchrony, Shafer Lab (AID 2284027);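 further: fitted for loss of signal so actives lower synchrony relative to DMSO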
# Description: CCTE_Shafer_MEA_acute assay is conducted using Axion Biosystems 48 well microelectrode array (MEA) plates and Maestro recording system. Each well of the MEA plate contains a grid of 16 microelectrodes embedded in the culture surface. Electrically active cells, such as neurons, can be cultured over the electrodes, and electrical activity in these cells can be recorded extracellularly. The spontaneous firing of neurons is captured from each electrode on a microsecond timescale providing both temporally and spatially precise data. […] The CCTE_Shafer_MEA_acute assay uses primary cultures of rat cortical neurons. As these cultures mature over time, neural networks develop functional activity and form cohesive networks in which electrical activity can be highly coordinated. Baseline 40-minute recordings are made on days post-plating 13 or 15, followed by a secondary 40-minute recording after chemical exposure.CCTE_Shafer_MEA_acute_synchrony_index is a component of the CCTE_Shafer_MEA_acute assay. It measures the synchrony of the neural network as a unitless measure between 0 (low synchrony) to 1 (high synchrony) during a recording in a microelectrode array (MEA) using Axion Biosystems Maestro 768 channel amplifier with the AxIS adaptive spike detector. The recordings before and after chemical treatment are used to calculate a percent change in the synchrony index in each well.Data from the assay component CCTE_Shafer_MEA_acute_synchrony_index was analyzed into 1 assay endpoint. This assay endpoint, CCTE_Shafer_MEA_acute_synchrony_index, was analyzed in the negative analysis fitting direction relative to DMSO as the negative control and baseline of activity. Using a type of functional reporter, gain or loss-of-signal activity can be used to understand electrical activity.
# Spontaneous activity in the cortical cultures was recorded using an Axion Biosystems Maestro 768 channel amplifier and Axion Integrated Studios (AxIS) v1.8 (or later) software. The amplifier recorded from all channels simultaneously (gain = 1200 x; sampling rate = 12.5 kHz/channel): raw signals were filtered with a Butterworth band-pass filter (300-5000 Hz), which filters out slower local field potentials leaving only fast potentials, i.e., "spikes", arising from extracellular currents associated with action potentials (Pine 2006; Wheeler and Nam 2011). On-line spike detection of filtered signals was conducted with the AxIS adaptive spike detector, using a threshold of 8x the root mean squared (rms) noise on each channel. Any electrodes with rms noise levels greater than 5 uV were grounded (e.g., no data were recorded). Once grounded, an electrode was grounded for the duration of the experiment. All recordings were conducted at 37 C. Wells were deemed usable if on the day of the exposure >/= 10 electrodes were active (defined as >/= 5 spikes/min). On DIV 13 or 15, a minimum of three wells from one cortical culture preparation were treated with each compound (0.03-40 uM). Prior to recording baseline activity, each mwMEA plate was placed in the Maestro at 37 C and allowed to sit for 20 min while firing rates stabilized. Baseline activity (40 min) was recorded before the addition of each compound. An additional 40 min of spontaneous activity was recorded in the presence of each compound. Changes in network parameters relative to baseline were assessed following compound treatment.
Compound,outcome,AC50
OCC(CO)(CBr)CBr,inactive,–
CCC(C)c1ccccc1O (configuration not stated),–,7.45 µM (active)
CN(C)CCOC(c1ccccc1)c1ccccc1,inactive,–
CCCCCCCCCCCC,inactive,–
CCCCC=O,inactive,–
N=C(N)c1ccc(OCCCCCOc2ccc(C(=N)N)cc2)cc1,–,26.3 µM (active)
O=C(CCCN1CCC(O)(c2ccc(Cl)cc2)CC1)c1ccc(F)cc1,inactive,–
O=C1NS(=O)(=O)c2ccccc21,inactive,–
Oc1ccc(Cc2ccccc2O)cc1,inactive,–
CC(=O)Nc1ccc(O)cc1,inactive,–
Oc1c(Cl)cc(Cl)cc1Sc1cc(Cl)cc(Cl)c1O,–,8.67 µM (active)
CCCCc1oc2ccccc2c1C(=O)c1cc(I)c(OCCN(CC)CC)c(I)c1,inactive,–
